Compound activity (PubChem)
esBAF inh: inhibitors of esBAF chromatin remodeling in mouse ES cells. Bmi1-luciferase knock-in reporter, 24 h; 100% = twice the neutral-well signal. reporter increase, % at 12.5 µM. hit rate 2% among 350,000. AID 602393; in the data active means activation above about 40%; inconclusive means no clear call, values can overlap the other calls;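 further: 0% = median of the plate's neutral control wells and 100% = double that signal; a rise in the Bmi1 reporter signal indicates esBAF inhibition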
HSF-1 act: increases HSF-1 driven luciferase reporter signal; NIH3T3-HGL HSF-1 luciferase reporter, MG132, 8 h; 100% = twice DMSO control signal; activation, % at 9 µM; hit rate 1.7% among 300,000;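 active means mean replicate activation of at least 50% with a set share of replicates each reaching 50%; inconclusive means only one of those two conditions met; inactive means mean below 50% and too few replicates reaching it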;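 further: 0% = median of the neutral control wells and 100% = twice that signal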
HSF1 inh: HSF1 inhibition; NIH3T3-HGL HSE-luciferase, MG132-induced, luminescence 8 h; hits give low values; activity change, negative = inhibition, % at 7.5 µM (by protocol); hit rate 0.77% among 300,000;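 active means more than half of replicate wells show activity change below -50%, luminescence cut by over half; inconclusive means some wells, but at most half, below -50%; inactive means no replicate well below -50%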;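 further: luciferase reports HSF-1 transcriptional activity via heat shock element; 0% = median of DMSO wells and -100% = zero luminescence signal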
SMARCA2 activ: SMARCA2 function activation, primary screen; MG213 cells, MMTV-luciferase reporter, dexamethasone, overnight; activation, % at 9.1 µM; hit rate 1% among 370,000; in the data active means activation above about 7.8%;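 further: 0% = vehicle wells and 100% = reference activator wells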
Wnt act: activators of Wnt/beta-catenin signaling. hit rate 1.2% among 300,000. Wnt/beta-catenin reporter cell assay, activator, plate reader. activation, % at 9.35 µM; in the data active means activation above about 30%, passing the limit was not always enough; inconclusive means no clear call, values can overlap the other calls;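 further: 0% = neutral control wells and 100% = positive control wells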
MITF act: MITF TRPM1 promoter activation in melanoma cells; SK-MEL-5 TRPM1-promoter luciferase, 24 h; % of positive control, neutral wells = 0; activation, % at 12.5 µM; hit rate 0.75% among 300,000;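 active means mean activation of at least 80% with every replicate also reaching 80%; inconclusive means mean reaches 80% but some replicate falls short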;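 further: 0% = neutral control wells and 100% = parthenolide positive control wells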
The depositor's hits bear a star; ? = inconclusive; / = no result shown. A selection: hits, their analogues and other compounds. The true share with any hit is near 4.3%.

SMILES | esBAF inh | HSF-1 act | HSF1 inh | SMARCA2 activ | Wnt act | MITF act
O=c1[nH]c2ccccc2nc1/C=C(\O)c1cccs1 | / | 34 | 20 | 5 | 37* | 35
Clc1cccc(Nc2ncnc3c2cnn3-c2ccccc2)c1 | 65* | 47 | 21 | -1 | 5 | 37
CCCC(=O)Nc1ccc2c(c1)C(=O)N(C)C[C@@H](OC)[C@H](C)CN(Cc1ccc(-c3ccccn3)cc1)[C@H](C)CO2 | -5 | / | / | / | / | /
Oc1ccccc1/C=N/NC(=S)NC1CC2CC1C1C=CCC21 (stereo not given) | 57* | 18 | 10 | 0 | 49* | 31
COP(=O)(OC)c1nc(-c2cccc3ccccc23)oc1NCc1ccccc1 | 3 | 87* | 25 | -3 | -1 | 14
COc1ccc(C(=O)Nc2ccc3c4c(cccc24)CC3)cc1 | / | 42 | 8 | 2 | 15 | 87*
CS(=O)(=O)Nc1cccc(C2=NN(C(=O)c3ccccc3)C(c3cccs3)C2)c1 (stereo not given) | 1 | 16 | 8 | -4 | -5 | 11
Cc1noc(C)c1NC(=O)N(C)C[C@@H]1Oc2ncc(C#CC3CC3)cc2C(=O)N([C@@H](C)CO)C[C@H]1C | 52* | / | / | / | / | /
Nc1nc(SCC(=O)Nc2ccc([N+](=O)[O-])cc2Br)n[nH]1 | / | 58* | 20 | -5 | / | -1
O=C(NC1CCCCC1)c1ccc([N+](=O)[O-])o1 | 18 | 16 | -2 | / | / | -43
FC(F)(F)c1cccc(-c2cc3nc(NC4CCCCC4)ccn3n2)c1 | 43* | / | / | -1 | -2 | /
Cc1cc(C)c2nc(NCc3ccccc3O)sc2c1 | 45* | 20 | 9 | 4 | 16 | 95*
CC(C)NC(=O)c1cc(-c2cccs2)on1 | 35 | 30 | 6 | 6 | 55* | /
COc1ccc(C(NC(=O)c2c(F)c(F)c(F)c(F)c2F)c2ccccc2)cc1 (stereo not given) | -3 | 53* | 41 | -5 | 9 | -37
C[C@H]1CN([C@@H](C)CO)C(=O)Cc2cc(NC(=O)Nc3ccc4c(c3)OCO4)ccc2O[C@@H]1CN(C)Cc1ccccc1 | 48* | / | / | / | / | /
CCN(CC(=O)Nc1ccc(NC(C)=O)cc1)C(=O)/C=C/c1ccco1 | -7 | 11 | 5 | 0 | -6 | 5
Cc1noc(C)c1NC(=O)N(C)C[C@H]1Oc2ccc(NC(=O)Nc3ccc4c(c3)OCO4)cc2C(=O)N([C@@H](C)CO)C[C@H]1C | 2 | / | / | / | / | /
Cc1ccc(S(=O)(=O)NC(C)(C)CSc2nncn2N)cc1 | -6 | -83 | -77* | 0 | / | 2
CN1c2ccc(-c3ccccc3F)cc2[C@@H]2[C@@H](CCN2C(=O)NC2CCCC2)[C@@H]1CO | 1 | / | / | / | / | /
Cc1cc(Br)ccc1OCC(=O)NC1CCCC1 | 52* | 24 | 18 | 0 | 1 | 12
CN(Cc1ccccc1)C(=O)CCC1CCN(C(=O)CC2=CCCCC2)CC1 | 24 | 71* | 44 | 6 | 5 | 24
O=C(COc1ccccc1[N+](=O)[O-])Nc1cccnc1 | 45* | 31 | 10 | 1 | ? | 61
C[C@H]1CN([C@@H](C)CO)C(=O)Cc2cc(NC(=O)CCN3CCOCC3)ccc2O[C@@H]1CN(C)C(=O)Nc1ccc(F)cc1 | 0 | / | / | / | / | /
CN(C)/C=N/c1nc(-c2ccc3ccccc3c2)cs1 | 60 | 46 | 37 | 3 | 41* | 125*
CSc1ccccc1C(=O)Nc1ccc2c(c1)CCC2 | ? | 16 | 10 | 5 | 30* | 24
SMILES | esBAF inh | HSF-1 act | HSF1 inh | SMARCA2 activ | Wnt act | MITF act
O=C(Nc1ccc2c(c1)OCCO2)c1cccc(Cl)c1Cl | 88* | 26 | 23 | 1 | 15 | /
CCOc1ccc(/C=C/C(=O)Nc2cccc(C(C)=O)c2)cc1 | 59* | 15 | 9 | 2 | / | 31
Nc1c(C(=O)O)cnc2c(-c3ccc(Cl)cc3)cnn12 | 47* | ? | 39 | 3 | 10 | -3
O=C(/C=C\Nc1ccc2c(c1)OCO2)c1ccc2c(c1)OCO2 | / | 8 | 5 | 3 | 34* | 13
COC(=O)c1ccc(NC(=O)Cc2ccc(C)cc2)cc1 | 19 | -7 | 5 | 2 | 3 | 4
Cc1ccc(N/N=C(\C#N)C(N)=S)c(C)c1 | / | 12 | 9 | -3 | / | 8
Cn1c(C(=O)NCCC2=CCCCC2)cc2c(=O)n3ccccc3nc21 | 44* | 20 | 12 | -1 | / | 65
CCCc1cc(C(=O)Nc2cccc(C(C)=O)c2)no1 | 51* | -12 | 0 | 7.9* | 40* | 52
C/C(=C\c1ccccc1)C(=O)NCCc1ccccc1 | / | 35 | 16 | 5 | 61* | 50
Cc1cc(Cl)ccc1OCC(=O)Nc1nc(-c2cccs2)cs1 | -4 | 27 | 3 | -1 | -3 | -6
O=C(c1cccc(F)c1)N1C[C@H]2[C@@H](c3ccccc31)[C@@H](CO)N2C(=O)c1ccccn1 | -8 | / | / | / | / | /
O=C(O)CCCC(=O)Nc1ccc(OCc2nc3ccccc3s2)cc1 | 31 | -6 | -13 | 1 | 51* | 0
Cc1noc(C)c1S(=O)(=O)Nc1ccc2c(c1)C(=O)N([C@H](C)CO)C[C@H](C)[C@H](CN(C)S(=O)(=O)c1cn(C)cn1)O2 | -4 | / | / | / | / | /
COc1cccc(S(=O)(=O)N(C)C[C@H]2OCc3ccccc3-c3ccccc3C(=O)N([C@@H](C)CO)C[C@H]2C)c1 | 4 | / | / | / | / | /
O=C(Nc1nnc(Cc2ccc([N+](=O)[O-])cc2)s1)c1ccc2c(c1)OCO2 | / | 4 | -6 | -1 | 2 | 17
CCC(=O)N(CC)c1nc(-c2ccc(OC)cc2)cs1 | 72* | 26 | 21 | 0 | 26 | 72
COc1ccc(Cl)cc1C(=O)O/N=C(\N)c1ccncc1 | / | -6 | 8 | 1 | 5 | 22
C(=C\c1nccc2c1[nH]c1ccccc12)/c1ccccc1 | 26 | 44 | 20 | 6 | 12 | 5
CO[C@@H]1CN(C)C(=O)c2cc(NC(C)=O)ccc2OC[C@H](C)N(C(=O)c2ccc(F)cc2)C[C@H]1C | 0 | / | / | / | / | /
Cc1noc(C)c1NC(=O)Nc1cccc2c1O[C@@H](CN(C)C(=O)Nc1c(C)noc1C)[C@H](C)CN([C@@H](C)CO)C2=O | -1 | / | / | / | / | /
Cc1ccc(S(=O)(=O)N(C)C[C@H]2Oc3ccc(NC(=O)CCC(F)(F)F)cc3CC(=O)N([C@@H](C)CO)C[C@@H]2C)cc1 | 0 | / | / | / | / | /
COc1ccc2[nH]c(=O)c(CN(Cc3ccco3)C(c3nnnn3Cc3ccccc3)C(C)C)cc2c1 (stereo not given) | -9 | 30 | 3 | 0 | / | /
C[C@H]1CCCCO[C@@H](CN(C)Cc2ccc(C(=O)O)cc2)[C@@H](C)CN([C@@H](C)CO)C(=O)c2cc(NS(=O)(=O)c3ccc(F)cc3)ccc2O1 | 1 | / | / | / | / | /
CC(C)NC(=O)Nc1ccc2c(c1)C(=O)N([C@H](C)CO)C[C@@H](C)[C@H](CN(C)Cc1ccc(-c3ccccc3)cc1)O2 | -1 | / | / | / | / | /
COc1cc(/C=C2\CCc3ccccc3C2=O)cc(OC)c1OC | 11 | 2 | 11 | 5 | 6 | 16
CN(C)C=Nc1ncc2c3ccccc3n(CCN(C)C)c2c1C#N | 0 | -31 | -30 | 1 | / | 2
CC(C)(C)NC(=O)c1cccc(NC(=O)Cc2cccs2)c1 | / | -83 | -78* | 5 | 0 | -8
